For some assays here: Entries with a potency or affinity are not part of this list.

Common to all, as to parameters: scale not given: direction of the effect not stated beside the values
Assay [1] addresses Protein translocase subunit SecA (Escherichia coli (strain K12)) (UniProt P10408). In words: Assay to Identify E. coli SecA ATPase Inhibitors. The assay is classed as functional. The conditions noted are these: 30 µM.
Assay [2] has as its target T1, Ubiquitin-activating enzyme e1, putative (Leishmania donovani (strain BPK282A1)) (UniProt E9BSI1).
T1 sequence (whole entry): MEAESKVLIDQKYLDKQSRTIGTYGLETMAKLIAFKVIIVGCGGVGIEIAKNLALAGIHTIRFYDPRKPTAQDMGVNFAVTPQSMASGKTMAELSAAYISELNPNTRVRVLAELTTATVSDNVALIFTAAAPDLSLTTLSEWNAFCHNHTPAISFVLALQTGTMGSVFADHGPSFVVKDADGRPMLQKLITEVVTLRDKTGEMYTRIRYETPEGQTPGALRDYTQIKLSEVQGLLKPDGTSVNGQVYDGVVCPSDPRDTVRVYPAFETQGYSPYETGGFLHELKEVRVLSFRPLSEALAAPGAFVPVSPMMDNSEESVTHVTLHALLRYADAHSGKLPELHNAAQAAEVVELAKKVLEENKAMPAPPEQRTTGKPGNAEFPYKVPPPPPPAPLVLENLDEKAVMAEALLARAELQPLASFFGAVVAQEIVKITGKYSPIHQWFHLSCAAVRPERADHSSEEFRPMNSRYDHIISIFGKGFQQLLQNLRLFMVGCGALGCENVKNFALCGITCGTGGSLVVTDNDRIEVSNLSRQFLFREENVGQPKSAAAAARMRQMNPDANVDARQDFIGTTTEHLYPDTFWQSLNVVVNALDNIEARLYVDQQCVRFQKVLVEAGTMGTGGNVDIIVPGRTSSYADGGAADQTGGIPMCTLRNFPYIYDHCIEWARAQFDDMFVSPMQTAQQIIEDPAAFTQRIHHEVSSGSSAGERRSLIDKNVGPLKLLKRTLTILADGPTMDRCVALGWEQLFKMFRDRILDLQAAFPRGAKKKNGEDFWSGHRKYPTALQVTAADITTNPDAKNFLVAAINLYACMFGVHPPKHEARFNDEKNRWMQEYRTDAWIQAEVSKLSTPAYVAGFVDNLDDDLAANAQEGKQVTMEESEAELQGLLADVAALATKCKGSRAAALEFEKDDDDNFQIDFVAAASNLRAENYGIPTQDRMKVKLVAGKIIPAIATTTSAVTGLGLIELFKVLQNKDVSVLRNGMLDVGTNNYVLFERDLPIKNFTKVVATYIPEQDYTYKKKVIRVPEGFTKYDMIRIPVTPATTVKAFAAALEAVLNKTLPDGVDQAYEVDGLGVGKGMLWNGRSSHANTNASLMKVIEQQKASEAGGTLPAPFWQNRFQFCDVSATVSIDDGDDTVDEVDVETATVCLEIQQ
The assay can be described thus: Leishmania donovani Ubiquitin Activating Enzyme (LdE1). It is filed as functional. The conditions noted are these: 30 µM.

Assay [3] deals with Sialic acid-binding Ig-like lectin 9 (Homo sapiens) (UniProt Q9Y336). In words: Hs-Siglec9 ALPHAscreen SOP 20170721. The conditions noted are these: 10 µM.
Chain of Sialic acid-binding Ig-like lectin 9 (Homo sapiens) (Q9Y336 whole entry): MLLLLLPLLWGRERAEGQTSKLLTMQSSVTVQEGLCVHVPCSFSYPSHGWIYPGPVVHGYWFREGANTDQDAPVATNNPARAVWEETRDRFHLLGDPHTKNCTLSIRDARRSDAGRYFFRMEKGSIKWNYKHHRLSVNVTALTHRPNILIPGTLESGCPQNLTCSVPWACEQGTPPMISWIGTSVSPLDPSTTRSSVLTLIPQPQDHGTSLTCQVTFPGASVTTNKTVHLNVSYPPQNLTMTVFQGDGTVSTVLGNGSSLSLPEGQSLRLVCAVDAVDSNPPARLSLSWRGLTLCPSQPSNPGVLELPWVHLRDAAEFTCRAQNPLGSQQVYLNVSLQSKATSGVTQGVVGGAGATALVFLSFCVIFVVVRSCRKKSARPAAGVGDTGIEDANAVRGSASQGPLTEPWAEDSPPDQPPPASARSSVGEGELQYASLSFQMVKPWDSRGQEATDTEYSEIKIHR
Another assay concerns Trypanosoma cruzi. In words: Trypanosoma cruzi phosphomannomutase and mannose-1-phosphate guanylyltransferase assay. The settings on record: 10 µM. It is filed as functional.
The target of assay [4] is T2, Arginase-2, mitochondrial (Homo sapiens) (UniProt P78540).
T2 sequence (whole entry): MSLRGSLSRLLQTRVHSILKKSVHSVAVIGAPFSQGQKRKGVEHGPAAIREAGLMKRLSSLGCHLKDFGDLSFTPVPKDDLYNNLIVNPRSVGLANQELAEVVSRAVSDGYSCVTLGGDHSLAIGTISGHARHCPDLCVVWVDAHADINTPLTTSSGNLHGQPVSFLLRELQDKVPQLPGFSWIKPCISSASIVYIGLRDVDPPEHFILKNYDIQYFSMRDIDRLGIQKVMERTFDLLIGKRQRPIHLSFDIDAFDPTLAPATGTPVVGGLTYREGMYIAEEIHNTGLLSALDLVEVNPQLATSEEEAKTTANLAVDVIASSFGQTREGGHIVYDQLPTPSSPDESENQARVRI
In words: in vitro enzyme assay to detect the production of urea directly proportional to the activity of Arginase II. Note: in the data most compounds retested in dose-response had high values. The assay is classed as functional. The conditions noted are these: 33.3 µM.

Assay [5] deals with T3, Proteasome subunit beta (Trypanosoma cruzi) (UniProt O96673).
T3 sequence (whole entry): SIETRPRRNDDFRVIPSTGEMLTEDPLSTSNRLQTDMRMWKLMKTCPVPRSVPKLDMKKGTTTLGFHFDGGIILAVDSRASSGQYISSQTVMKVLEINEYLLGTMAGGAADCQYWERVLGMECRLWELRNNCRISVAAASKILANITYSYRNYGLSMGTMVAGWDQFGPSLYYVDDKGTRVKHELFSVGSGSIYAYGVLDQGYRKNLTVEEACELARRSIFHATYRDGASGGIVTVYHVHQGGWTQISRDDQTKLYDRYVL
In words: Trypanosoma cruzi proteasome chymotrypsin-like activity (TcProtChymo) assay. Note: in the data most compounds retested in dose-response had high values. It is filed as functional. The conditions noted are these: 9.37 µM.

The species named for another assay is Homo sapiens. In words: To identify inhibition of the IFN signalling (Jak-Stat) pathway via expression of an eGFP reporter gene under the control of an IFN-stimulated response element (ISRE) containing MxA promoter. The assay is classed as functional. The conditions noted are these: 30 µM. A general note: In a reporter assay the amount or activity of a reporter protein is the signal.

Assay [6] has as its target T4, Tyrosyl-tRNA synthetase, putative (Trypanosoma cruzi (strain CL Brener)) (UniProt Q4DSP6).
T4 sequence (whole entry): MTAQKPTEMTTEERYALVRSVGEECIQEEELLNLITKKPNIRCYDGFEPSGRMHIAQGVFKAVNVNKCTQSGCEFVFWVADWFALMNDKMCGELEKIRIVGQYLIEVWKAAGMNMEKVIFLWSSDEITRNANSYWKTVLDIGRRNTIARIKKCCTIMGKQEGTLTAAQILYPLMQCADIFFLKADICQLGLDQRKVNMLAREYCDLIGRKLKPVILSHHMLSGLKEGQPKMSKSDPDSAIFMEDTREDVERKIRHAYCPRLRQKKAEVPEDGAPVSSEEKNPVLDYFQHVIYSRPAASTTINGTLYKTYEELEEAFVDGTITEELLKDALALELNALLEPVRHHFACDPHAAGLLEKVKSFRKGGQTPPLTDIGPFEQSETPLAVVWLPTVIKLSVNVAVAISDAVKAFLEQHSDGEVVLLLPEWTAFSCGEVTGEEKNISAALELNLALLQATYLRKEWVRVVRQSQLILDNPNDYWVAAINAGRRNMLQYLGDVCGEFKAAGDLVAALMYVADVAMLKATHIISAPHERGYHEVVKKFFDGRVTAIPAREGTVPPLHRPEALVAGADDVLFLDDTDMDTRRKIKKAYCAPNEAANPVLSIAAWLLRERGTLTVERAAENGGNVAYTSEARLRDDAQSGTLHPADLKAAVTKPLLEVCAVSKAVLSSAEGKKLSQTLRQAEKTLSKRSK
The assay can be described thus: Trypanosoma cruzi tyrosyl tRNA synthetase (TcYRS) _High Tyrosine SOP. Note: in the data most compounds retested in dose-response had high values. The conditions noted are these: 30 µM. The assay is classed as functional.

The target of assay [7] is T4, Tyrosyl-tRNA synthetase, putative (Trypanosoma cruzi (strain CL Brener)). In words: Trypanosoma cruzi tyrosyl tRNA synthetase (TcYRS) SOP. It is filed as functional. The conditions noted are these: 30 µM.
Assay [8] has as its target Chromo domain-containing protein 1 (Saccharomyces cerevisiae (strain ATCC 204508 / S288c) (Baker's yeast)) (UniProt P32657). In words: ScCHD-1 Enzyme Inhibition Assay. Note: in the data most compounds retested in dose-response had high values. The settings on record: 30 µM. It is filed as functional.

Chain of Chromo domain-containing protein 1 (Saccharomyces cerevisiae (strain ATCC 204508 / S288c) (Baker's yeast)) (P32657 whole entry, the tested form may be a part): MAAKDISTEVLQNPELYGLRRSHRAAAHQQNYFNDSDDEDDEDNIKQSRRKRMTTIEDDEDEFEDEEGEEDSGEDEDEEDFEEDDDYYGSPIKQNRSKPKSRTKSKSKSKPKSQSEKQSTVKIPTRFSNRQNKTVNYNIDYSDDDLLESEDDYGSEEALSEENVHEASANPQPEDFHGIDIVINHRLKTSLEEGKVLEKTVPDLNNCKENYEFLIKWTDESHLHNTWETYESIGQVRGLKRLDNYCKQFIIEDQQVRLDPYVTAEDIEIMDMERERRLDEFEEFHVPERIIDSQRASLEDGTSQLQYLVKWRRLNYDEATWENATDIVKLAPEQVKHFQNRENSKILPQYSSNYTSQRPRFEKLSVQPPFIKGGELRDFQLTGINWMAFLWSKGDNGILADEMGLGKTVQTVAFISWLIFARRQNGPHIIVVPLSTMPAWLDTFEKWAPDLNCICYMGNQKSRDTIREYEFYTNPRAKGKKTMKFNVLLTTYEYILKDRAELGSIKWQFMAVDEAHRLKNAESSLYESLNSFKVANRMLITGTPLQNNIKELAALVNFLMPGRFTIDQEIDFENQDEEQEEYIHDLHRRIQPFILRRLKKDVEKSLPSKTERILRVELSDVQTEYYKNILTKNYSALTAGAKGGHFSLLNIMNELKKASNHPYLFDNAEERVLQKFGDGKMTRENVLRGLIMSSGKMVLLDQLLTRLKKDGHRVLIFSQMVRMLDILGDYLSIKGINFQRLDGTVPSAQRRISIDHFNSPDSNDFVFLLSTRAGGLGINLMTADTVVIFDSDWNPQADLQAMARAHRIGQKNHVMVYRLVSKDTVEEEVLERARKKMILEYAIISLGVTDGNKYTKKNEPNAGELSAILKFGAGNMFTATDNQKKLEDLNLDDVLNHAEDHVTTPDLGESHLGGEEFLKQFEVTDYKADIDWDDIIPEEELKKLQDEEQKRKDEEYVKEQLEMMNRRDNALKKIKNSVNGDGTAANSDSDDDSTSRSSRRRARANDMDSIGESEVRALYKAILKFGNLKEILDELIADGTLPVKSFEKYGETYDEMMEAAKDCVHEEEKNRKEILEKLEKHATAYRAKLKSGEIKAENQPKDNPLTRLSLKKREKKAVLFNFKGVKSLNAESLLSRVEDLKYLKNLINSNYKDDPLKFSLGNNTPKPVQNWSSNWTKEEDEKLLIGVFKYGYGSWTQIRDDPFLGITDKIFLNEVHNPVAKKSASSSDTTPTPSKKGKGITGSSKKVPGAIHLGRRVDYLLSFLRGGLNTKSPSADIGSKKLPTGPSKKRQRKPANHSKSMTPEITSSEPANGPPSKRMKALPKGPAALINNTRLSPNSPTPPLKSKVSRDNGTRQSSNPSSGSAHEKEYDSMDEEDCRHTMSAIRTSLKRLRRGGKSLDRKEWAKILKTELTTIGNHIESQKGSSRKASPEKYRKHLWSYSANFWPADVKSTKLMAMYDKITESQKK
Chain of Protein translocase subunit SecA (Escherichia coli (strain K12)) (P10408 whole entry): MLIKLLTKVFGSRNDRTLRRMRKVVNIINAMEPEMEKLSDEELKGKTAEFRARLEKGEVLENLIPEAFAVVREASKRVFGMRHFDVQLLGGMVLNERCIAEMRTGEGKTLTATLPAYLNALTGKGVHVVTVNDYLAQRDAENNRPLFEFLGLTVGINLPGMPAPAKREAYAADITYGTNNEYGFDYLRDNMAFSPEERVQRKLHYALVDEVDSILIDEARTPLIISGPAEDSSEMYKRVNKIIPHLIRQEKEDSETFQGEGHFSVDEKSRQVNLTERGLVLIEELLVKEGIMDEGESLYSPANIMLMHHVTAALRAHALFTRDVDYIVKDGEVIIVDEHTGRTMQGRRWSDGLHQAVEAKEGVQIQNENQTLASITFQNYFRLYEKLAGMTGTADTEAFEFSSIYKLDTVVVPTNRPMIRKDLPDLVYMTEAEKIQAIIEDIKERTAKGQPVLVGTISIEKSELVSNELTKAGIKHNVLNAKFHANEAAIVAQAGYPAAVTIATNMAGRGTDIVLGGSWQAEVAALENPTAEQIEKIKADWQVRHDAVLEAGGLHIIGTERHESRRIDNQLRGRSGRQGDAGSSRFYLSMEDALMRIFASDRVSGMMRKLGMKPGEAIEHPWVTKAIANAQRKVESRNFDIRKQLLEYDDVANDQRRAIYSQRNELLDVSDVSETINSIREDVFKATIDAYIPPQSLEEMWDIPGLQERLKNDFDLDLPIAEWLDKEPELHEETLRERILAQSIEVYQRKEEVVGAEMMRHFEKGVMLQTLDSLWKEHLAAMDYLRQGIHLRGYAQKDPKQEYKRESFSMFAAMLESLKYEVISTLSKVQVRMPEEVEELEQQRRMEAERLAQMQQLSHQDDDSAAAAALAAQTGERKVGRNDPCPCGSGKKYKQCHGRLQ

On to `O=C(NCC1CCOC1)c1ccc(OCC(F)(F)F)nc1` (stereo not given), for which the Percent Effect in [1] is -1.32%; in assay [2], 12.8%; in assay [3], 9.89%; in the assay on Trypanosoma cruzi, -4.98%; in assay [4] it was 2.46%; in assay [5], 6.91%. The Percent Effect was 25.9% in the assay filed under Homo sapiens, 3.35% in assay [6], 10.8% in [7] and -2.44% in assay [8].

Take `CCc1c(C)nn(CCNC(=O)C2CCCN(C(=O)N(C)C)C2)c1C` (stereo not given): the Percent Effect in assay [1] was -6.94%; in assay [2], 5.41%; in [3], 6.18%; in the assay with Trypanosoma cruzi, 2.04%; in assay [4], 6.64%; in assay [5] it was 7.36%. The Percent Effect in the assay filed under Homo sapiens is 10.5%; in assay [6], 5.85%; in [7], 14.6%; in [8], 41.1%.

With `COc1ccccc1OCCN1CCCC(c2cc(C(N)=O)[nH]n2)C1` (stereo not given), the Percent Effect was -3.66% in assay [1]; 2.67% in assay [2]; 8.25% in assay [3]; -3.01% in the assay with Trypanosoma cruzi; 4.43% in [4]; 12% in assay [5]. The Percent Effect is -0.623% in the assay filed under Homo sapiens, 2.63% in assay [6], 5.13% in [7] and -8.44% in [8].

For the compound `CCN(C)c1ncnc2c1CCN(Cc1ccc(OC)cc1)CC2`, the Percent Effect in assay [1] was -4.72%; in assay [2] it was 6.49%; in assay [3], -9.08%; in the assay with Trypanosoma cruzi it was -2.04%; in assay [4], 2.43%; in [5], 13.5%. Besides, the Percent Effect was 25.4% in the assay filed under Homo sapiens, 0.526% in assay [6], 7.69% in [7] and -4.67% in [8].

Take `CC1COCCN1C(=O)c1cccc(OCc2cscn2)c1` (stereo not given): the Percent Effect is -2.94% in assay [1]; 10.3% in assay [2]; -10.6% in [3]; 7.98% in the assay with Trypanosoma cruzi; -4.1% in assay [4]; 9.3% in assay [5]. Besides, the Percent Effect in the assay listed under Homo sapiens was -21.1%; in assay [6], 5.26%; in [7] it was 20.5%; in assay [8], -2.42%.

`c1ccc(CNC2CCc3ncnn3C2)nc1` (stereo not given): the Percent Effect in assay [1] was 0.311%; in [2] it was 12.8%; in assay [3], -14.6%; with Trypanosoma cruzi it was -4.98%; in assay [4] it was 1.23%; in assay [5], 21.1%. Also, the Percent Effect in the assay listed under Homo sapiens is 30.1%; in [6], 9.09%; in assay [7] it was 20.5%; in assay [8] it was -2.61%.

Turning to `CN(C)C[C@H]1OC[C@@H]2CCN(S(=O)(=O)c3cccs3)C[C@@H]21`, the Percent Effect was -10.2% in assay [1]; 1.3% in [2]; 12.5% in assay [3]; -2.43% in the assay on Trypanosoma cruzi; -2.43% in [4]; 2.56% in assay [5]. For the same compound, the Percent Effect in the assay filed under Homo sapiens was 0.627%; in [6], -0.526%; in assay [7], -2.56%; in assay [8], 19.4%.

Take `CC(C)c1cc(N2CCC(CCC(=O)NC3CC3)CC2)n2nccc2n1`: the Percent Effect in [1] was -2.45%; in assay [2] it was 5.41%; in assay [3], 2.79%; in the assay with Trypanosoma cruzi, -0.097%; in assay [4] it was 2.45%; in [5], 9.76%. Also, the Percent Effect in the assay listed under Homo sapiens is 7.29%; in [6], 4.79%; in assay [7] it was 12.2%; in assay [8], -3.08%.

Turning to `Cc1cnn(C2CCCN(C(=O)Cc3ccc(-n4cccn4)cc3)C2)c1` (stereo not given), the Percent Effect in assay [1] is -6.71%; in assay [2], -2.67%; in [3], 3.46%; with Trypanosoma cruzi it was 3.81%; in [4], 2.66%; in assay [5] it was 1.27%. Moreover, the Percent Effect is 6.09% in the assay filed under Homo sapiens, -1.58% in assay [6], 5.13% in [7] and -7.75% in [8].

For `CC1CCCCN1C(=O)CN1CCN(c2ccc3nncn3n2)CC1` (stereo not given), the Percent Effect in assay [1] was -3.43%; in assay [2], 15.4%; in [3], 1.72%; in the assay on Trypanosoma cruzi, 7.42%; in assay [4], -0.82%; in [5], 11.3%. For the same compound, the Percent Effect in the assay filed under Homo sapiens was 6.75%; in [6], 6.22%; in assay [7], 13.2%; in assay [8] it was -7.79%.

With `CC1CN(c2ccc(CNC(=O)c3ccn(C)c(=O)c3)cn2)CCO1` (stereo not given), the Percent Effect was -4.46% in assay [1]; 16% in [2]; 0.777% in assay [3]; 1.61% in the assay on Trypanosoma cruzi; 5.32% in assay [4]; 7.72% in assay [5]. Further, the Percent Effect was 6.29% in the assay listed under Homo sapiens, 3.68% in assay [6], 15.4% in [7] and -8.09% in assay [8].

Values taken from ChEMBL document CHEMBL3988442, “University of Dundee, Small-Polar-MMV Screening Library” (2021).
